Reference: PubChem BioAssay (EPA / NIEHS)
Calls of active or inactive are those of the source. The calls were made as follows: active = hit-call score of the fitted dose curve at least 0.9, where 1 is the maximum; inactive = score below 0.9.

What was measured:
[1] = target: Bile acid receptor (Homo sapiens) (UniProt Q96RI1); experiment: ATG_IR1_CIS: Attagene CIS-FACTORIAL HepG2 Assay for human Nuclear Receptor Subfamily 1 Group H Member 4 (NR1H4), IR1 submotif (AID 2282946); conditions: IR1 reporter transcription, actives raise or lower the signal
Chain of Bile acid receptor (Homo sapiens) (Q96RI1 whole entry, looked up): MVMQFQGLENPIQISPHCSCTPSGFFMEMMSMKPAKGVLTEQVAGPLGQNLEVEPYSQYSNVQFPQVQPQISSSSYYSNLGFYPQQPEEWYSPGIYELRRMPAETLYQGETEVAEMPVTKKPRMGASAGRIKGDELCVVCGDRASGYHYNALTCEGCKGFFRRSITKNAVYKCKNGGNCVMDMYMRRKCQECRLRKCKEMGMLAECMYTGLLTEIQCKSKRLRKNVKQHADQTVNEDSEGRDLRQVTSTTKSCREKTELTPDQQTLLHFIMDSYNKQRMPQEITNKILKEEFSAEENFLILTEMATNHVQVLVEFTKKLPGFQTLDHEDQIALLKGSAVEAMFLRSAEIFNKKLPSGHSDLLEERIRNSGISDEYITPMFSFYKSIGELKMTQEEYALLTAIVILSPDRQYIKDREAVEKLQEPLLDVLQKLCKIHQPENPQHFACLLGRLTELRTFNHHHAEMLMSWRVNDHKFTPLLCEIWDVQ
Summary of the method: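 Transient MRTU transfection, HepG2; 24 h dosing; RNA → RT-PCR → 6-FAM primer extension → HpaI digest → capillary electrophoresis fluorescence. Gain/loss of signal fitted relative to DMSO.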

[2] = ATG_ISRE_CIS: Attagene CIS-FACTORIAL HepG2 Assay for human Interferon Regulatory Factor 1 (IRF1) binding to an Interferon-Stimulated Response Element (ISRE) (AID 2282948); conditions: HepG2 ISRE cis-reporter (Attagene), mRNA transcription readout; actives raise or lower the signal
Summary of the method: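 Quantitation relies on labelled RT-PCR fragments separated by capillary electrophoresis. Human HepG2 cells bearing cis-promoter reporter constructs were treated 24 h; DMSO served as baseline for bidirectional fitting.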

[3] = ATG_M_32_CIS: Attagene CIS-FACTORIAL HepG2 Assay for M32 Transcription Factor (Internal Marker) (AID 2282949); conditions: HepG2 Attagene cis-factorial M32 reporter, mRNA; actives raise or lower the signal;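 also: background control marker of the multiplexed CIS panel rather than a real target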
Summary of the method: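 Following 24 h chemical exposure of HepG2 cells transiently expressing cis-promoter reporter constructs, reporter transcript levels were determined by RT-PCR with fluorescent labelling and capillary electrophoresis, then fitted bidirectionally against DMSO.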

[4] = ATG_M_06_CIS: Attagene CIS-FACTORIAL HepG2 Assay for M06 Transcription Factor (Internal Marker) (AID 2282950); conditions: HepG2 Attagene CIS-FACTORIAL M06 internal marker reporter; actives raise or lower the signal
Summary of the method: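 HepG2 cells transiently transfected with cis-regulated multiple reporter transcription units were exposed to chemical for 24 h; reporter mRNA was quantified by RT-PCR, 6-FAM primer labelling, HpaI digestion and capillary electrophoresis, fitted bidirectionally against DMSO.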

[5] = target: Hypoxia-inducible factor 1-alpha (Homo sapiens) (UniProt Q16665); experiment: ATG_HIF1a_CIS: Attagene CIS-FACTORIAL HepG2 Assay for human Hypoxia Inducible Factor 1 (HIF1A) (AID 2282951); conditions: HepG2 Attagene cis-factorial HIF1a reporter transcription; actives raise or lower the signal
Chain of Hypoxia-inducible factor 1-alpha (Homo sapiens) (Q16665 whole entry, looked up): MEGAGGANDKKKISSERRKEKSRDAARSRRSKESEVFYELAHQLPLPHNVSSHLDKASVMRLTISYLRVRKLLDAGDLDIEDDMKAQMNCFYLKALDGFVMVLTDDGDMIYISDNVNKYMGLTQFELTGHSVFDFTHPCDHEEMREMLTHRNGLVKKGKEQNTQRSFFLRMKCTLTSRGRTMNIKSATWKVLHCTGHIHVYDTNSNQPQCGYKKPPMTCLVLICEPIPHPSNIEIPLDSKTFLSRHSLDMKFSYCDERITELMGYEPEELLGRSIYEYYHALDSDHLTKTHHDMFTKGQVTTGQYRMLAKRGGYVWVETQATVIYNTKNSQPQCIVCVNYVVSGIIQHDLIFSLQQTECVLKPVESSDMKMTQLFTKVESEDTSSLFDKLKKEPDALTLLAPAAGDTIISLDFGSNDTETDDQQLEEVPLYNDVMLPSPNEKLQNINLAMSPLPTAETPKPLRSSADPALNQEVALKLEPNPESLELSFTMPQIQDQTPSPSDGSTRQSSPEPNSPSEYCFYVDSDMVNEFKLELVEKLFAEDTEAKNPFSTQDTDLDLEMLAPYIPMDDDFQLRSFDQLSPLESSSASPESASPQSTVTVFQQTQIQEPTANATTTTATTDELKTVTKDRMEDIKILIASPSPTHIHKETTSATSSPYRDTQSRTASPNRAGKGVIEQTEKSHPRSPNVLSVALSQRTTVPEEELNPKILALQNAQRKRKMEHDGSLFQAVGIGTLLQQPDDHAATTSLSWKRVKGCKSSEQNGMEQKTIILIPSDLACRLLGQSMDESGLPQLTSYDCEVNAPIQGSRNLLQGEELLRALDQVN
Summary of the method: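 RT-PCR/capillary electrophoresis fluorescence readout of reporter transcripts from endogenous-TF-driven cis elements in transfected HepG2 cells, 24 h exposure; activity fitted in both directions against DMSO controls.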

[6] = target: Hepatocyte nuclear factor 6 (Homo sapiens) (UniProt Q9UBC0); experiment: ATG_HNF6_CIS: Attagene CIS-FACTORIAL HepG2 Assay for human Hepatocyte Nuclear Factor 6 (HNF6) (AID 2282952); conditions: HepG2 Attagene cis-factorial HNF6 reporter transcription; actives raise or lower the signal
Chain of Hepatocyte nuclear factor 6 (Homo sapiens) (Q9UBC0 whole entry, looked up, the tested form may be a part): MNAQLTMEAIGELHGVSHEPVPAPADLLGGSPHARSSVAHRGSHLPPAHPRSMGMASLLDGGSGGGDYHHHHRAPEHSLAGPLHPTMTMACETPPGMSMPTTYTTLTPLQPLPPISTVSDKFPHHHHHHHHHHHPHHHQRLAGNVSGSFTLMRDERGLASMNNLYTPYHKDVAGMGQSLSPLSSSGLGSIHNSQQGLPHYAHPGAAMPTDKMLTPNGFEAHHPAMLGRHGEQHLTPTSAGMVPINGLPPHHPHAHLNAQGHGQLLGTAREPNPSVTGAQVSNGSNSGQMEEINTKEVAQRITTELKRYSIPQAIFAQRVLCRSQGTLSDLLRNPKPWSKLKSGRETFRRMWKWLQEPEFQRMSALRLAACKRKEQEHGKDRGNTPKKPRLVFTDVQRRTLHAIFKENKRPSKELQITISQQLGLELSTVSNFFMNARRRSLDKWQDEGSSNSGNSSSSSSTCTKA
Summary of the method: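 Reporter mRNA induction or loss in HepG2 after 24 h exposure; transient cis-MRTU transfection; fragments quantified by capillary electrophoresis; bidirectional analysis, DMSO as negative control.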

[7] = target: Heat shock factor protein 1 (Homo sapiens) (UniProt Q00613); experiment: ATG_HSE_CIS: Attagene CIS-FACTORIAL HepG2 Assay for human Heat Shock Transcription Factor 1 (HSE) (AID 2282953); conditions: HepG2 HSE cis-reporter, Attagene RNA transcription; actives raise or lower the signal
Chain of Heat shock factor protein 1 (Homo sapiens) (Q00613 whole entry, looked up): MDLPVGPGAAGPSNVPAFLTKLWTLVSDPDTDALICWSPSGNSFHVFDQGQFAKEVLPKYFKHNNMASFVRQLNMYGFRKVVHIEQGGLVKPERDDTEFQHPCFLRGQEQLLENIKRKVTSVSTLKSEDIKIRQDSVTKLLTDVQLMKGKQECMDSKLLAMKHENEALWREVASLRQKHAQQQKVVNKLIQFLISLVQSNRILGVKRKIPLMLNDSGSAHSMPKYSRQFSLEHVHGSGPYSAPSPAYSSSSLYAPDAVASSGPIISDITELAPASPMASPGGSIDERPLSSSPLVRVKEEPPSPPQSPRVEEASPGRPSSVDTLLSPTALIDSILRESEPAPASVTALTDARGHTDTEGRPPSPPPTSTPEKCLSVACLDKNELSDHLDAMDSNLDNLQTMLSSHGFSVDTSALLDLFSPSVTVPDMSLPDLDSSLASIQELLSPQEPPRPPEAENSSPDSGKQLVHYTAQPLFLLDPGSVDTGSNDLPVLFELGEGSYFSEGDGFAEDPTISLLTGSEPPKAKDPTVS
Summary of the method: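 HepG2 cells transiently transfected with multiple reporter transcription units under cis-regulatory promoter control, measuring endogenous transcription factor activity. After 24 h chemical exposure, reporter mRNA quantified by RT-PCR, fluorescent labelling, HpaI digestion and capillary electrophoresis; bidirectional fit versus DMSO.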

[8] = ATG_MRE_CIS: Attagene CIS-FACTORIAL HepG2 Assay for human Metal Responsive Element (MRE) (AID 2282954); conditions: HepG2 MRE cis-reporter transcription, Attagene multiplex; actives raise or lower the signal
Summary of the method: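 HepG2 cells transiently transfected with multiple cis-element reporter units measure endogenous MTF1-driven transcription. After 24 h compound exposure, reporter mRNA is quantified by RT-PCR with 6-FAM labelling, HpaI digestion and capillary electrophoresis; bidirectional fits versus DMSO.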

[9] = ATG_PBREM_CIS: Attagene CIS-FACTORIAL HepG2 Assay for human Phenobarbital-responsive Enhancer Module (PBREM) (AID 2282955); conditions: HepG2 PBREM cis-reporter, Attagene multiplexed transcription; actives raise or lower the signal
Summary of the method: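 Reporter mRNA read by RT-PCR, 6-FAM primer extension, HpaI digestion and capillary electrophoresis. Transfected HepG2 cells, 24 h compound exposure. Gain or loss of signal fitted bidirectionally relative to DMSO baseline.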

[10] = target: Paired box protein Pax-6 (Homo sapiens) (UniProt P26367); experiment: ATG_Pax6_CIS: Attagene CIS-FACTORIAL HepG2 Assay for human Paired Box 6 (PAX6) (AID 2282956); conditions: HepG2 CIS-FACTORIAL PAX6 reporter transcription, RNA readout; actives raise or lower the signal
Chain of Paired box protein Pax-6 (Homo sapiens) (P26367 whole entry, looked up): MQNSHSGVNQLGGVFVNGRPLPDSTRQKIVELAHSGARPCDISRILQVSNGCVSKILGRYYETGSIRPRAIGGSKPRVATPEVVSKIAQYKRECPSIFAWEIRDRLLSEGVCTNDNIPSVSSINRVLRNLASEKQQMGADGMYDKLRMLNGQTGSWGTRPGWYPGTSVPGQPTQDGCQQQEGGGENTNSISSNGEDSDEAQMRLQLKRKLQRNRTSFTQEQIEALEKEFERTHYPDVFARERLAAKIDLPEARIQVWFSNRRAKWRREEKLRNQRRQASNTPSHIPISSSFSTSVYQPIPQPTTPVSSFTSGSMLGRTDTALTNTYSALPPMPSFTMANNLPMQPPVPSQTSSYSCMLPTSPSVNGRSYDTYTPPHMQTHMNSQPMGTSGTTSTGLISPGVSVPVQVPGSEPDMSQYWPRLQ
Summary of the method: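 After twenty-four hours of chemical exposure, transfected HepG2 cells are harvested for RNA. Cis-promoter reporter transcripts are amplified, fluorescently labelled and sized by capillary electrophoresis, with gain and loss of signal scored against DMSO.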

[11] = ATG_PXRE_CIS: Attagene CIS-FACTORIAL HepG2 Assay for human Pregnane X Receptor Element (PXRE) (AID 2282957); conditions: HepG2 Attagene CIS-FACTORIAL PXRE reporter, mRNA; actives raise or lower the signal
Summary of the method: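 Transiently transfected HepG2 cells were dosed and incubated for 24 h. RNA was then isolated, DNase-treated, reverse-transcribed and reporter sequences amplified. Labeled, HpaI-digested fragments were quantified by capillary electrophoresis against DMSO.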

[12] = ATG_PPRE_CIS: Attagene CIS-FACTORIAL HepG2 Assay for human Peroxisome Proliferator-activated Response Element (PPRE) (AID 2282958); conditions: HepG2 PPRE cis-element reporter, Attagene transcription factor profiling; actives raise or lower the signal
Summary of the method: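 Read-out: fluorescent reporter mRNA fragments resolved by capillary electrophoresis after RT-PCR. HepG2 cells carried transiently transfected PPRE-driven cis reporter constructs and were dosed for 24 h; gain or loss of signal fitted relative to DMSO.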

[13] = ATG_RORE_CIS: Attagene CIS-FACTORIAL HepG2 Assay for human RAR-related Orphan Receptor Element (RORE) (AID 2282959); conditions: HepG2 Attagene cis-factorial RORE reporter, mRNA; actives raise or lower the signal
Summary of the method: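 Readout: fluorescent reporter mRNA by RT-PCR plus capillary electrophoresis, 24 h after dosing transfected HepG2 cells. Endogenous transcription factor activity on a cis promoter element is measured. Gain or loss of signal fitted against DMSO.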

[14] = target: Transcription factor Sp1 (Homo sapiens) (UniProt P08047); experiment: ATG_Sp1_CIS: Attagene CIS-FACTORIAL HepG2 Assay for human Specificity Protein 1 (Sp1) (AID 2282961); conditions: HepG2 Sp1 cis-reporter transcription, actives raise or lower the signal
Chain of Transcription factor Sp1 (Homo sapiens) (P08047 whole entry, looked up): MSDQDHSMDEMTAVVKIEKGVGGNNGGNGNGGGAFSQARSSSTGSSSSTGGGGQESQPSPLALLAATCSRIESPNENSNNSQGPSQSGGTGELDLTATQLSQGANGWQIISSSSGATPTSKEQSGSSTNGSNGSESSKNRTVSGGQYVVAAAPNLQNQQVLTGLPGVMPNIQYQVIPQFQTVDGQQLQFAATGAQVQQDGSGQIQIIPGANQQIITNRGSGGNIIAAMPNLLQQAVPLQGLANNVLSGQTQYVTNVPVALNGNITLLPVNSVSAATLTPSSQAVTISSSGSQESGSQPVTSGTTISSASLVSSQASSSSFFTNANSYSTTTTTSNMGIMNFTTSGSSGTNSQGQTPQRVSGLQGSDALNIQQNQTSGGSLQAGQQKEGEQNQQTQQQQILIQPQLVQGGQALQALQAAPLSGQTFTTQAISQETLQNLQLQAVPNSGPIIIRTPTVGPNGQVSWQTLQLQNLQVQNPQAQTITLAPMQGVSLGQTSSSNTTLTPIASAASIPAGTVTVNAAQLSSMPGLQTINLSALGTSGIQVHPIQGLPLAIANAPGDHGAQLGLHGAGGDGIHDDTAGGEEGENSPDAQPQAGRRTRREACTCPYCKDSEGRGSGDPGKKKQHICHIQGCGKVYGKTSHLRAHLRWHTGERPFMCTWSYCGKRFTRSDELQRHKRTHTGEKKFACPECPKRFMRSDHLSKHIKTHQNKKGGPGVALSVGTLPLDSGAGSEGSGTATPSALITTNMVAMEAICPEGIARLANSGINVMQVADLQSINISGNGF
Summary of the method: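 Read-out: fluorescence of 6-FAM-labeled, HpaI-digested RT-PCR products separated by capillary electrophoresis. HepG2 cells carried transfected cis-element reporter units and were exposed to chemicals for 24 h; gain or loss of signal fitted relative to DMSO.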

[15] = ATG_SREBP_CIS: Attagene CIS-FACTORIAL HepG2 Assay for human Sterol Regulatory Element Binding (SREBP) (AID 2282962); conditions: HepG2 Attagene cis-factorial SREBP reporter, mRNA; actives raise or lower the signal
Summary of the method: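 Twenty-four hours after chemical dosing of transfected HepG2 cultures, reporter RNA was converted to cDNA, amplified, end-labelled with 6-FAM and resolved by capillary electrophoresis. Responses were fitted relative to DMSO.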

[16] = target: Signal transducer and activator of transcription 3 (Homo sapiens) (UniProt P40763); experiment: ATG_STAT3_CIS: Attagene CIS-FACTORIAL HepG2 Assay for human Signal Transducer and Activator of Transcription 3 (STAT3) (AID 2282963); conditions: HepG2, Attagene cis-factorial STAT3 reporter transcription; actives raise or lower the signal
Chain of Signal transducer and activator of transcription 3 (Homo sapiens) (P40763 whole entry, looked up): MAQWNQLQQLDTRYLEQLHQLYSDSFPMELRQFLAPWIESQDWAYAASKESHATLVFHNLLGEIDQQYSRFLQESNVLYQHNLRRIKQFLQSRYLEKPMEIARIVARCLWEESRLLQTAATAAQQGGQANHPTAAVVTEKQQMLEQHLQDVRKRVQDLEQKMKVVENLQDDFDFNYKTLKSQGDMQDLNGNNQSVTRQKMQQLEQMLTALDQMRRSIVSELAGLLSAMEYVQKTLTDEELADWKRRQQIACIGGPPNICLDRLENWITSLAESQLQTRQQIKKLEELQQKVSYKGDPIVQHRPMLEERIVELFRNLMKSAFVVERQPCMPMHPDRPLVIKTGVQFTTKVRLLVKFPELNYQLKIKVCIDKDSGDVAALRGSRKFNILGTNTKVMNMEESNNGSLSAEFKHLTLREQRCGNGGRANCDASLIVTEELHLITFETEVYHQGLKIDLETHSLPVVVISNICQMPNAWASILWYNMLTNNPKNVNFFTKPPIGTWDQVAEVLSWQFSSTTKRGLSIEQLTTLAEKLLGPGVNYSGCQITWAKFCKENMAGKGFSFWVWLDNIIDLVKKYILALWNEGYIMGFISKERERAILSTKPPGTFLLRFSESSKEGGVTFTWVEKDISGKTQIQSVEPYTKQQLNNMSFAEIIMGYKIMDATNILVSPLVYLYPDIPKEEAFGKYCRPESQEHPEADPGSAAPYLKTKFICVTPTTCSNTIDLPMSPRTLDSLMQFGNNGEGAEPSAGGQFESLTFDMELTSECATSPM
Summary of the method: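 HepG2 cells transiently transfected with cis-element-driven multiple reporter transcription units; after 24 h chemical exposure, reporter mRNA measured by RT-PCR, 6-FAM primer-extension labelling, HpaI digestion and capillary electrophoresis. Bidirectional fitting versus DMSO baseline.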

[17] = ATG_TA_CIS: Attagene CIS-FACTORIAL HepG2 Assay for human TA Basal Promoter (AID 2282964); conditions: HepG2 Attagene CIS-factorial TA basal promoter reporter; actives raise or lower the signal
Summary of the method: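 HepG2 cells transiently transfected with multiplexed cis-promoter reporter units, dosed 24 h. Reporter mRNA measured by RT-PCR, 6-FAM labelling, HpaI digestion and capillary electrophoresis; bidirectional fit versus DMSO baseline, serving as background control.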

[18] = ATG_TCF_b_cat_CIS: Attagene CIS-FACTORIAL HepG2 Assay for human T-Cell-Factor with beta-catenin (TCF/b-cat) (AID 2282965); conditions: HepG2 TCF/beta-catenin cis-reporter transcription, actives raise or lower the signal
Summary of the method: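 HepG2 cells transiently transfected with multiple cis-promoter-regulated reporter transcription units, so endogenous transcription factor activity is measured. Reporter mRNA read 24 hours after dosing by RT-PCR, fluorescent labelling and capillary electrophoresis; bidirectional fitting against DMSO.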

[19] = ATG_Sox_CIS: Attagene CIS-FACTORIAL HepG2 Assay for human SRY-box transcription factor (SOX) (AID 2282960); conditions: HepG2 Attagene cis-factorial SOX reporter, mRNA; actives raise or lower the signal
Summary of the method: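 Read-out: fluorescent RT-PCR products of SOX1-linked reporter transcripts resolved by capillary electrophoresis, fitted bidirectionally against DMSO. Transiently transfected HepG2 cells, 24 h after chemical exposure, endogenous transcription factor activity.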

Measured: AC50

O=Cc1ccc(Cl)c([N+](=O)[O-])c1
active: [1] 63.7 µM | [2] 149 µM | [5] 139 µM | [6] 134 µM | [7] 142 µM | [8] 142 µM | [10] 91.2 µM | [11] 67.5 µM | [14] 146 µM | [15] 137 µM | [18] 65.1 µM
inactive: [3] | [4] | [9] | [12] | [13] | [16] | [17]

Clc1nc(C(Cl)(Cl)Cl)c(Cl)c(Cl)c1Cl
active: [1] 22.6 µM | [2] 62.7 µM | [6] 49.9 µM | [7] 53.9 µM | [8] 54.4 µM | [11] 39.4 µM | [18] 62.7 µM
not listed: [15]
inactive: all other assays above

Cc1ccc(C=O)cc1
not listed: [9] | [17]
inactive: all other assays above
